The text below walks through data of ChEMBL document CHEMBL3988442, “University of Dundee, Small-Polar-MMV Screening Library” (2021).

For some of these results: Entries with a potency or affinity are not part of this list.

What all share (parameters): scale not given: direction of the effect not stated beside the values
The target of assay [1] is Protein translocase subunit SecA (Escherichia coli (strain K12)) (UniProt P10408). In words: Assay to Identify E. coli SecA ATPase Inhibitors. Type of assay: functional. Particulars: 30 µM.
Assay [2] has as its target T1, Ubiquitin-activating enzyme e1, putative (Leishmania donovani (strain BPK282A1)) (UniProt E9BSI1).
T1 sequence (whole entry): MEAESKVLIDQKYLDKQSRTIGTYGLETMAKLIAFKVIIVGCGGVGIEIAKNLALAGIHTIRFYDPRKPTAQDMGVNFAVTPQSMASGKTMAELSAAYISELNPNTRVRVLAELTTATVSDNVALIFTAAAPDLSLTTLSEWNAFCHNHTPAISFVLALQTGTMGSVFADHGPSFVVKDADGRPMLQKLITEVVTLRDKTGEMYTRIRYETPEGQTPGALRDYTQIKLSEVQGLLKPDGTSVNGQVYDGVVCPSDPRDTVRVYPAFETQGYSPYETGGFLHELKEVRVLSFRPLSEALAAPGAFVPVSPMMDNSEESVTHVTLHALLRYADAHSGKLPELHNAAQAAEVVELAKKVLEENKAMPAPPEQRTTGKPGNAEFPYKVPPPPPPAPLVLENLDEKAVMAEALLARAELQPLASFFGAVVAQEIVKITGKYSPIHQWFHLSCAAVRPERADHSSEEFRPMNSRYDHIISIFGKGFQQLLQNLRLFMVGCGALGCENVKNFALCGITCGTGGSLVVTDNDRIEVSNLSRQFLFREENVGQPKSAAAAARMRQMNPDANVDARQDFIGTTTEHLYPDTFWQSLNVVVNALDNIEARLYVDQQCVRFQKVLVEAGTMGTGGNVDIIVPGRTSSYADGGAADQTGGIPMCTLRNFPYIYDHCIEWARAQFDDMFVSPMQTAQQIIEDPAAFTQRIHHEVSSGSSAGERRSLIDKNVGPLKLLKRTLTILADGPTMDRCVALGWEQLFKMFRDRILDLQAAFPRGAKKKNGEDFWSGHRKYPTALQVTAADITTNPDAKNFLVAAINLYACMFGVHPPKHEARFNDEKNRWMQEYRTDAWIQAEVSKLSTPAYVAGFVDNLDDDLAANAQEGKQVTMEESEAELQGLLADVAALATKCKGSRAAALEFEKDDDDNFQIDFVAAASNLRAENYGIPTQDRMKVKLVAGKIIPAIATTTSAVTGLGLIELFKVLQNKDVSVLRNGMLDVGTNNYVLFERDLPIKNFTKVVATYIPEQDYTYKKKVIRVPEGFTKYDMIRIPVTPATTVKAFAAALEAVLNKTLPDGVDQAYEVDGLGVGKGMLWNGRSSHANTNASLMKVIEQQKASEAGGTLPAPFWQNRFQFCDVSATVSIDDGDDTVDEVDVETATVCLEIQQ
In words: Leishmania donovani Ubiquitin Activating Enzyme (LdE1). Type of assay: functional. Particulars: 30 µM.

Assay [3] concerns the target AMP-activated protein kinase, AMPK (Homo sapiens) (UniProt P54646+O43741+P54619+Q9UGJ0+Q9Y478+Q13131+Q9UGI9). In words: AMP-dependent Kinase enzyme assay. An in vitro enzyme assay that detects ADP turnover that is directly proportional to AMPK activity. This uses naive AMPK that is activated during the assay with MK-8722. Type of assay: functional. The note with it: 30 µM.

Assay [4] addresses Sialic acid-binding Ig-like lectin 9 (Homo sapiens) (UniProt Q9Y336). In words: Hs-Siglec9 ALPHAscreen SOP 20170721. Particulars: 10 µM.
A further assay concerns Trypanosoma cruzi. In words: Trypanosoma cruzi phosphomannomutase and mannose-1-phosphate guanylyltransferase assay. The note with it: 10 µM. It is filed as functional.
In assay [5] the target is T2, Arginase-2, mitochondrial (Homo sapiens) (UniProt P78540).
T2 sequence (whole entry): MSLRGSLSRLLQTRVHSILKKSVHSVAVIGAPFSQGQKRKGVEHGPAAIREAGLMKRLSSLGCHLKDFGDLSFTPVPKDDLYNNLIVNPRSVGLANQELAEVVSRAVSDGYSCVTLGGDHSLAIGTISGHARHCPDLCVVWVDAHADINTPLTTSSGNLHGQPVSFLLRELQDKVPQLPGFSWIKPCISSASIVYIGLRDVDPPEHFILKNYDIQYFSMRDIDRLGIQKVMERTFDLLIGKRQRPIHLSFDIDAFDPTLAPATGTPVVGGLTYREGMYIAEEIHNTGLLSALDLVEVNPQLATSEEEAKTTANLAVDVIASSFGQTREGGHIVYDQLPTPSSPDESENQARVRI
In words: in vitro enzyme assay to detect the production of urea directly proportional to the activity of Arginase II. Note: in the data most compounds retested in dose-response had high values. Type of assay: functional. The note with it: 33.3 µM.

Assay [6] deals with T3, Proteasome subunit beta (Trypanosoma cruzi) (UniProt O96673).
T3 sequence (whole entry): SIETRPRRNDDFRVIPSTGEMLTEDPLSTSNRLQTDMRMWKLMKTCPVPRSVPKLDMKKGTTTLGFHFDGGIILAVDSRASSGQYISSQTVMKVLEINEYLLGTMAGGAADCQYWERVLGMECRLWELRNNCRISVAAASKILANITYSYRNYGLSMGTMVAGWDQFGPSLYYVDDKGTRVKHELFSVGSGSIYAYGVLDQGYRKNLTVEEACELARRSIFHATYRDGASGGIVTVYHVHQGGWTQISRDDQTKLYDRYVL
Nature of the assay: Trypanosoma cruzi proteasome chymotrypsin-like activity (TcProtChymo) assay. Note: in the data most compounds retested in dose-response had high values. Type of assay: functional. Particulars: 9.37 µM.

A further assay is filed under the species Homo sapiens. In words: To identify inhibition of the IFN signalling (Jak-Stat) pathway via expression of an eGFP reporter gene under the control of an IFN-stimulated response element (ISRE) containing MxA promoter. Particulars: 30 µM. Type of assay: functional.
Assay [7] has as its target T4, Tyrosyl-tRNA synthetase, putative (Trypanosoma cruzi (strain CL Brener)) (UniProt Q4DSP6).
T4 sequence (whole entry): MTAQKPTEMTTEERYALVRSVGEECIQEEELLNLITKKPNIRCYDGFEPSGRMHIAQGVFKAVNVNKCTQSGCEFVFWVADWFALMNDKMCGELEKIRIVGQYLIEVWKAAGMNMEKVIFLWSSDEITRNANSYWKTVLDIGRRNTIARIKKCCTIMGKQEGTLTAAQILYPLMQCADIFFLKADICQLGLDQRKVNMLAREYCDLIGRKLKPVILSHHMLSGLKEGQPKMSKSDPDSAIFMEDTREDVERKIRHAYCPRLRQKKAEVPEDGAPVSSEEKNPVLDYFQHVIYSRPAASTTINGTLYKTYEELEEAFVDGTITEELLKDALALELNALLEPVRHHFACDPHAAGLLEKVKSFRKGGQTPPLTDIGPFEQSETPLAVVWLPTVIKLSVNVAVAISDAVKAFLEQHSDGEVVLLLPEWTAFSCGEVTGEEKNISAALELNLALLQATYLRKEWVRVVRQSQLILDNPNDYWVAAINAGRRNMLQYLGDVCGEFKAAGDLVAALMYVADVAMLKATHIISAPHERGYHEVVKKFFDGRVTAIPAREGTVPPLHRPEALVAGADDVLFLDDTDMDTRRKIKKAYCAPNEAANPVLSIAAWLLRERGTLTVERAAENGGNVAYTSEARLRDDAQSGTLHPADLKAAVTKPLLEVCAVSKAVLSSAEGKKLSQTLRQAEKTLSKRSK
In words: Trypanosoma cruzi tyrosyl tRNA synthetase (TcYRS) _High Tyrosine SOP. Note: in the data most compounds retested in dose-response had high values. It is filed as functional. The note with it: 30 µM.

For assay [8], the target named is T4, Tyrosyl-tRNA synthetase, putative (Trypanosoma cruzi (strain CL Brener)). In words: Trypanosoma cruzi tyrosyl tRNA synthetase (TcYRS) SOP. It is filed as functional. Particulars: 30 µM.
Assay [9] concerns the target Chromo domain-containing protein 1 (Saccharomyces cerevisiae (strain ATCC 204508 / S288c) (Baker's yeast)) (UniProt P32657). Nature of the assay: ScCHD-1 Enzyme Inhibition Assay. Note: in the data most compounds retested in dose-response had high values. It is filed as functional. Particulars: 30 µM.

Sialic acid-binding Ig-like lectin 9 (Homo sapiens), sequence (Q9Y336 whole entry): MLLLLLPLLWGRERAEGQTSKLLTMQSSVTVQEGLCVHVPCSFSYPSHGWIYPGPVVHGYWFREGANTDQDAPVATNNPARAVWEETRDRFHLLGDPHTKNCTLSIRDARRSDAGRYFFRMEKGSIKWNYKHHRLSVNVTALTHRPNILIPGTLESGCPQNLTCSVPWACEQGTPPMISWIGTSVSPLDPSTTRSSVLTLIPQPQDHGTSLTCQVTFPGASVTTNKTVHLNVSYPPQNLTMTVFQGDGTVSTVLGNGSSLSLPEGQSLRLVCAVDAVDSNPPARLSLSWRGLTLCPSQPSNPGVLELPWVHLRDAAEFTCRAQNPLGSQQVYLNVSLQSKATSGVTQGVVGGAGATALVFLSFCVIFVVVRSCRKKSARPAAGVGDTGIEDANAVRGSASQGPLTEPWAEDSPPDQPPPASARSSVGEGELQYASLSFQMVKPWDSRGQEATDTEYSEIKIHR
Chromo domain-containing protein 1 (Saccharomyces cerevisiae (strain ATCC 204508 / S288c) (Baker's yeast)), sequence (P32657 whole entry, the tested form may be a part): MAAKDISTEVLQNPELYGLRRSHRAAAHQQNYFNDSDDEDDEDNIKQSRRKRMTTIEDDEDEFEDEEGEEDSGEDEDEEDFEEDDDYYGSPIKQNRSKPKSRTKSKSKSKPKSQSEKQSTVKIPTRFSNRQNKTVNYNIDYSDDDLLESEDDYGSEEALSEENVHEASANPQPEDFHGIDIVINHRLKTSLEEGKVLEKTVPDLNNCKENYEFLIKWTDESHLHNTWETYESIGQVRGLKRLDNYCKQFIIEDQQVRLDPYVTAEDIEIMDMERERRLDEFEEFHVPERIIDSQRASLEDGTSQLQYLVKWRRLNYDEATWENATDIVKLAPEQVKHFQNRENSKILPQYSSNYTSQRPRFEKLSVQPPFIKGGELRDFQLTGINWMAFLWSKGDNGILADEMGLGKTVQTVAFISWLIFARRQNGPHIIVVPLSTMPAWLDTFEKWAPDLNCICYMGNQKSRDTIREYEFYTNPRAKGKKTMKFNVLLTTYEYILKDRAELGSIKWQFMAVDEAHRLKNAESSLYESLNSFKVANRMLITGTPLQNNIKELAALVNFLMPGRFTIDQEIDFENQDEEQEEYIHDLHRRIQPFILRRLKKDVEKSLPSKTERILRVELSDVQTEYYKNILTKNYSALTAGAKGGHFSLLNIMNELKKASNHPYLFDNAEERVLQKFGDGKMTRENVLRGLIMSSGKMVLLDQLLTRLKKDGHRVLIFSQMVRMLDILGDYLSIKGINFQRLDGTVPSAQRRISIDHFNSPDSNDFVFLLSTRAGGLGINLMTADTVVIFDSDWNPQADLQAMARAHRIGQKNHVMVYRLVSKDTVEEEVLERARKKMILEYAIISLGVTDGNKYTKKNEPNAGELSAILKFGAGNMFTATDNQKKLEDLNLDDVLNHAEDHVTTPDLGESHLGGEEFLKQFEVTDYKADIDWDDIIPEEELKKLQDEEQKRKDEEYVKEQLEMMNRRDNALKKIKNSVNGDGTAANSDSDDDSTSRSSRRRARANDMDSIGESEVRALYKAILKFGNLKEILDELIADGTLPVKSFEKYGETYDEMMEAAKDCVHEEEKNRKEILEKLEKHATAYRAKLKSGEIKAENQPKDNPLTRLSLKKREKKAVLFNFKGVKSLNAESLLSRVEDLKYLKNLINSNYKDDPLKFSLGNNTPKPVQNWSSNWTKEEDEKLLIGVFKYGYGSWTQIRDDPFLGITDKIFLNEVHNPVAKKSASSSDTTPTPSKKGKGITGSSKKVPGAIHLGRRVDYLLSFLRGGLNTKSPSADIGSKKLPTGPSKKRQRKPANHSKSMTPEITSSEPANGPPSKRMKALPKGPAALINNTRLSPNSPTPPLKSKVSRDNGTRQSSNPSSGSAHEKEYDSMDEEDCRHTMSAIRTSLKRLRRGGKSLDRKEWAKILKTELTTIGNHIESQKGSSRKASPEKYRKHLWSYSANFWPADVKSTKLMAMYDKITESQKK
Protein translocase subunit SecA (Escherichia coli (strain K12)), sequence (P10408 whole entry): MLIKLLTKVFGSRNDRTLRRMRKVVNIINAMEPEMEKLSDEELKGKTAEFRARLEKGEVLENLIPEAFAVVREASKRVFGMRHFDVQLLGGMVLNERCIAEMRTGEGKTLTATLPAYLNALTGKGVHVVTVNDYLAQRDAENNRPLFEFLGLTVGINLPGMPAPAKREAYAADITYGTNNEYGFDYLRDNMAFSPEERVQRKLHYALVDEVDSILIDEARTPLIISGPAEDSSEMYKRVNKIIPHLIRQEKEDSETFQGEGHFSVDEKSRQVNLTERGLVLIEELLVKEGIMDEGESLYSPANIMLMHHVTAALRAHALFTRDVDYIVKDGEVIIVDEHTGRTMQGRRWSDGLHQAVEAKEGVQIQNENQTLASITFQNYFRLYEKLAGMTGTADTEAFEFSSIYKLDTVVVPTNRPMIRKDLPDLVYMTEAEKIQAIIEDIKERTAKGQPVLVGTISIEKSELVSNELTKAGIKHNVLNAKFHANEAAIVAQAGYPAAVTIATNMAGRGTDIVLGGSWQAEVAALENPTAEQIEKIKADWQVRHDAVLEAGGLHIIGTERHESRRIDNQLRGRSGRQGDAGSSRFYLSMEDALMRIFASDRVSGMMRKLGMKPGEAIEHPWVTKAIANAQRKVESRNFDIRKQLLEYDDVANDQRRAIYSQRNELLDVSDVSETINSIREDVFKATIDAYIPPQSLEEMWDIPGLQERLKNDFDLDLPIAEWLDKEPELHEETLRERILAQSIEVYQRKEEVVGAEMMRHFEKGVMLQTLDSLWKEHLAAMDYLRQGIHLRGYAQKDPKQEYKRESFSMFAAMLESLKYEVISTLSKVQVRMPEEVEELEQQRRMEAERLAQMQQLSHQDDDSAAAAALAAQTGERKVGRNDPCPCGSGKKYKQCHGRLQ

Turning to `Cc1nn(C)c(N2CCOCC2)c1CNCc1nccs1`, the Percent Effect is -3.96% in assay [1]; 7.89% in assay [2]; -1.27% in assay [3]; 5.34% in [4]; 9.4% in the assay on Trypanosoma cruzi; 4.21% in [5]. Further, the Percent Effect in assay [6] was 9.86%; in the assay filed under Homo sapiens, 3.23%; in assay [7] it was 3.43%; in assay [8] it was 17.1%; in assay [9] it was -6.95%.

As for `CCCn1[nH]cc/c1=N\C(=O)CN1CCCC1c1c(C)nn(C)c1C` (stereo unspecified), the Percent Effect in assay [1] was -4.29%; in [2], 2.7%; in assay [3], -27.7%; in assay [4] it was 15.7%; with Trypanosoma cruzi, 7.45%; in assay [5], 6.81%. Further, the Percent Effect in assay [6] was 3.78%; in the assay listed under Homo sapiens, -0.266%; in [7] it was 3.45%; in assay [8] it was 13.6%; in [9], -10.6%.

On to `CC(NC(=O)NCCCN(C)C)c1ccc2c(c1)CCC(=O)N2` (stereo unspecified), for which the Percent Effect was -3.72% in assay [1]; 13% in assay [2]; 0.292% in [3]; -0.949% in [4]; 10.1% in the assay on Trypanosoma cruzi; -6.05% in [5]. For the same compound, the Percent Effect in assay [6] was 15%; in the assay filed under Homo sapiens, -16.2%; in assay [7], 8.74%; in [8] it was 21.9%; in assay [9], -6.2%.

`CC(NC(=O)NCCCOC1CCCCC1)c1nncn1C` (stereo unspecified): the Percent Effect is -0.354% in [1]; 2.7% in assay [2]; -2.09% in assay [3]; 21.6% in [4]; 4.18% in the assay on Trypanosoma cruzi; -1.29% in [5]. The Percent Effect in assay [6] is 16.2%; in the assay filed under Homo sapiens it was 5.68%; in assay [7], 3.96%; in assay [8] it was 25.6%; in assay [9] it was -7.07%.

On to `CO[C@@H]1CC[C@H]2[C@H]1OCCN2C(=O)c1ccc(C)o1`, for which the Percent Effect in assay [1] was 2.4%; in assay [2], 10.4%; in assay [3] it was 173%; in [4] it was -12.1%; with Trypanosoma cruzi, -7.2%; in assay [5], -11%. For the same compound, the Percent Effect in assay [6] is 14.1%; in the assay listed under Homo sapiens, 22.1%; in assay [7], -3.17%; in [8], -1.28%; in assay [9], -14%.

As for `Cc1c(C)n(Cc2ccccn2)c2nc3c(c(N)c12)CCCC3`, the Percent Effect was -3.58% in assay [1]; -1.33% in assay [2]; 15.5% in assay [3]; 6.91% in assay [4]; -3.73% in the assay on Trypanosoma cruzi; -8.98% in [5]. The Percent Effect in [6] is 12.8%; in the assay listed under Homo sapiens, -6.48%; in [7], 2.12%; in assay [8] it was 5.13%; in [9], -5.09%.

In the case of `O=C(CCCc1cn[nH]c1)N1C[C@@H](CN2CCOCC2)[C@@H](CO)C1`, the Percent Effect in assay [1] is -5.38%; in [2], -5.48%; in assay [3] it was 0.507%; in [4] it was -3.16%; in the assay with Trypanosoma cruzi, -2.74%; in [5] it was -2.27%. The Percent Effect was 4.08% in assay [6]; 5.26% in the assay listed under Homo sapiens; 0% in assay [7]; -5% in [8]; -2.89% in [9].

As to `c1cnnc(N2CCCC2CNc2nc3ccccc3o2)c1` (stereo unspecified), the Percent Effect is -5.3% in [1]; 11.4% in [2]; 3.62% in [3]; 9.59% in assay [4]; 1.33% in the assay on Trypanosoma cruzi; 4.95% in assay [5]. Also, the Percent Effect in assay [6] was 11.5%; in the assay listed under Homo sapiens, 11.9%; in assay [7] it was 0%; in assay [8] it was 20.2%; in assay [9], -16%.

`COc1ccccc1C1CNC(=O)c2nc(-c3cnn(C)c3)[nH]c2C1` (stereo unspecified): the Percent Effect was 0.9% in [1]; 10.8% in assay [2]; -0.668% in [3]; 22.2% in assay [4]; 3.48% in the assay with Trypanosoma cruzi; 1.43% in [5]. The Percent Effect in [6] was 10%; in the assay listed under Homo sapiens, 5.8%; in [7] it was 5.82%; in [8], 17.1%; in assay [9] it was -0.454%.

For `Cn1cc(-c2cnc(N3CCOCC3)nc2)cc1C(=O)NCCO`, the Percent Effect in assay [1] was -0.798%; in assay [2], 5.33%; in assay [3], 1.84%; in [4], -0.344%; in the assay on Trypanosoma cruzi it was -8.86%; in assay [5], 5.83%. The Percent Effect in assay [6] was 8.37%; in the assay filed under Homo sapiens, -3.42%; in [7] it was 0%; in assay [8] it was 6.41%; in assay [9] it was -7.59%.

Take `CC(=O)c1cccc(NC(=O)Cn2cc(I)cn2)c1`: the Percent Effect was -6.3% in [1]; -2.63% in assay [2]; 12% in assay [3]; 2.47% in assay [4]; -2.43% with Trypanosoma cruzi; 11.8% in [5]. For the same compound, the Percent Effect in assay [6] was 9.3%; in the assay listed under Homo sapiens, -2.61%; in assay [7] it was -2.13%; in assay [8], 2.6%; in assay [9] it was 63%.
